Test systems include DU-145 prostate; K-562 leukemia; MALME-3M melanoma; MDA-MB-231 breast; RXF 393 renal; SF-268 CNS; SF-295 CNS; SF-539 CNS; UACC-257 melanoma; M14 melanoma; HCT-15 colon; HT29 colon; SNB-75 CNS; SNB-19 CNS; U251 CNS; PC-3 prostate; SK-MEL-5 melanoma; UACC-62 melanoma; LOX IMVI melanoma; SK-MEL-28 melanoma.
Test in all cases: NCI-60 one-dose screen, 48 h (100 = growth as untreated, 0 = no growth, -100 = all killed)
What all share (settings): 10 µM

This is part of a sample that, as a whole, favours compounds with a hit. Of some 83,000 tested, about 20% had one in any assay.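 Each cell line was grown in a 96-well plate and treated with one concentration of compound for 48 hours. Values below 10 were considered active.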 A number with no mark means an inactive call. Calls of active or inactive are those of the source.

Consider `COc1ccc(S(=O)(=O)Nc2cc(/C=C\c3cc(OC)c(OC)c(OC)c3)ccc2OC)cc1`, for which the growth was -12.8% (active) in the test with DU-145 prostate; 11.1% in the test with K-562 leukemia; 50% with MALME-3M melanoma; 7.83% (active) in the test with MDA-MB-231 breast; 16.4% with RXF 393 renal; 9.24% (active) in the test with SF-268 CNS. The growth was 13% in the test on SF-295 CNS; -13% (active) in the test on SF-539 CNS; 47.7% with UACC-257 melanoma; 8.41% (active) with M14 melanoma; 7.86% (active) with HCT-15 colon; -13.4% (active) in the test with HT29 colon. For the same molecule, the growth is -2.76% (active) in the test on SNB-75 CNS; 55.1% in the test with SNB-19 CNS; 0.353% (active) with U251 CNS; -2.4% (active) in the test with PC-3 prostate; -20.1% (active) in the test on SK-MEL-5 melanoma; 27.8% in the test with UACC-62 melanoma. For the same molecule, the growth was 19.3% with LOX IMVI melanoma and 48.8% in the test with SK-MEL-28 melanoma.

Turning to `CC(=O)c1c(O)cc2c3c1OC(C)(C)C1CCC(C)(CC31)O2` (stereo not given), the growth is 104% in the test with DU-145 prostate; 90.1% in the test on K-562 leukemia; 93.8% in the test with MALME-3M melanoma; 106% in the test with MDA-MB-231 breast; 94.8% with RXF 393 renal; 98.3% with SF-268 CNS. Besides, the growth in the test with SF-295 CNS was 90.2%; with SF-539 CNS it was 89.8%; with UACC-257 melanoma, 126%; in the test on M14 melanoma, 92.2%; in the test on HCT-15 colon, 97.5%; in the test with HT29 colon, 90.6%. Besides, the growth in the test on SNB-75 CNS was 96%; with SNB-19 CNS, 98.7%; in the test with U251 CNS, 102%; in the test with PC-3 prostate it was 88.8%; in the test with SK-MEL-5 melanoma it was 83.1%; in the test on UACC-62 melanoma, 88.5%. In addition, the growth was 97.9% with LOX IMVI melanoma and 111% in the test with SK-MEL-28 melanoma.

On to `Cc1ccc(S(=O)(=O)Nc2cccc3[nH]c(C(F)(F)F)nc23)cc1`, for which the growth with DU-145 prostate was 19%; in the test on K-562 leukemia, 11.6%; in the test with MALME-3M melanoma it was 12.7%; with MDA-MB-231 breast, 31.4%; with RXF 393 renal, 3.7% (active); in the test with SF-268 CNS, 60%. Besides, the growth was 0.543% (active) with SF-295 CNS; -11.9% (active) in the test on SF-539 CNS; 43.1% in the test with UACC-257 melanoma; 15.2% in the test with M14 melanoma; 28.3% with HCT-15 colon; 4.99% (active) in the test on HT29 colon. Also, the growth in the test with SNB-75 CNS is -4.83% (active); in the test on SNB-19 CNS it was 39.2%; in the test on U251 CNS, 29.8%; with PC-3 prostate, 17.2%; with SK-MEL-5 melanoma, 7.01% (active); with UACC-62 melanoma, 36.9%. Besides, the growth with LOX IMVI melanoma was 41.4%; in the test on SK-MEL-28 melanoma, 38.4%.

Consider `O=C1CC[C@@H](C(=O)N[C@H]2CSSC[C@@H](C(=O)N/C=C/c3ccc(O)cc3)NC(=O)[C@H](Cc3ccccc3)NC(=O)[C@@H]3CCCN3C(=O)[C@@H]3CCCN3C2=O)N1`, for which the growth is 106% with DU-145 prostate; 93.9% in the test on K-562 leukemia; 115% with MALME-3M melanoma; 98.9% in the test with MDA-MB-231 breast; 96.9% in the test with RXF 393 renal; 107% in the test on SF-268 CNS. In addition, the growth with SF-295 CNS is 99.5%; in the test with SF-539 CNS it was 96.6%; in the test on UACC-257 melanoma, 95.4%; in the test with M14 melanoma, 94.5%; with HCT-15 colon, 97%; in the test on HT29 colon, 99.8%. The growth in the test with SNB-75 CNS was 100%; in the test on SNB-19 CNS, 94.4%; with U251 CNS, 96.2%; with PC-3 prostate, 87.3%; in the test with SK-MEL-5 melanoma it was 97.5%; with UACC-62 melanoma, 99.7%. The results for the growth in the test on LOX IMVI melanoma and with SK-MEL-28 melanoma were 94.5% and 101%, respectively.

For the molecule `COc1ccc(OC)c([N+](=O)[O-])c1C=O`, the growth in the test with DU-145 prostate was 116%; with K-562 leukemia, 42.4%; with MALME-3M melanoma, 108%; in the test on MDA-MB-231 breast, 107%; in the test on RXF 393 renal, 80.6%; in the test with SF-268 CNS, 109%. Further, the growth with SF-295 CNS is 93.7%; in the test with SF-539 CNS, 105%; with UACC-257 melanoma, 84.1%; in the test with M14 melanoma, 108%; in the test with HCT-15 colon, 104%; in the test with HT29 colon it was 55.6%. Moreover, the growth with SNB-75 CNS is 85.8%; in the test with SNB-19 CNS, 101%; in the test with U251 CNS it was 105%; with PC-3 prostate it was 92.9%; in the test with SK-MEL-5 melanoma, 96.1%; in the test on UACC-62 melanoma, 100%. Further, the growth in the test with LOX IMVI melanoma is 83.4%; in the test with SK-MEL-28 melanoma, 103%.

Take `CS(=O)(=O)Nc1ccc(OCc2nnc(-c3ccc(Cl)cc3)o2)c(F)c1`: the growth with DU-145 prostate is 101%; in the test on K-562 leukemia it was 100%; in the test with MALME-3M melanoma, 111%; with MDA-MB-231 breast it was 85.7%; in the test on RXF 393 renal it was 108%; in the test with SF-268 CNS, 98.9%. Moreover, the growth with SF-295 CNS is 94.1%; with SF-539 CNS, 85.1%; in the test with UACC-257 melanoma it was 99.6%; in the test on M14 melanoma, 99.3%; with HCT-15 colon, 88%; with HT29 colon, 105%. Besides, the growth with SNB-75 CNS is 82.7%; in the test on SNB-19 CNS, 93.5%; in the test with U251 CNS, 99%; in the test on PC-3 prostate, 91%; in the test with SK-MEL-5 melanoma it was 92.3%; in the test with UACC-62 melanoma, 83.7%. Moreover, the growth is 82.9% with LOX IMVI melanoma and 102% in the test on SK-MEL-28 melanoma.

Consider `COc1ccc(-c2nc(-c3nc4ccc(C)cc4[nH]3)c3ccccn23)cc1`, for which the growth with DU-145 prostate was 52.2%; in the test with K-562 leukemia it was 20.4%; in the test on MALME-3M melanoma, 85.3%; in the test on MDA-MB-231 breast it was 32.9%; with RXF 393 renal, 66.5%; in the test on SF-268 CNS, 45%. The growth in the test on SF-295 CNS was 8.6% (active); in the test on SF-539 CNS it was 82.4%; with UACC-257 melanoma, 57.6%; in the test with M14 melanoma it was 46.5%; with HCT-15 colon, 33.7%; with HT29 colon it was 21.9%. Besides, the growth in the test on SNB-75 CNS was 66.6%; with SNB-19 CNS, 55.3%; in the test with U251 CNS, 42.6%; in the test with PC-3 prostate, 25.3%; with SK-MEL-5 melanoma it was 39.9%; in the test on UACC-62 melanoma, 47%. The results for the growth in the test with LOX IMVI melanoma and in the test on SK-MEL-28 melanoma were 46% and 84.6%, respectively.

Values taken from PubChem BioAssay (NCI).
